# Shown are actives, neighbours in structure and some others; about 3.3% of the full set was active somewhere.
# SUMO HTRF inh: SUMOylation inhibition | P63279 | HTRF SUMOylation assay, SAE1/SAE2 + UBC9, in vitro | inhibition, % at 35 µM | 290,000 compounds, 0.36% hits | AID 2006; in the data active = inhibition above about 50%, passing the limit was not always enough; inconclusive = no clear call, values can overlap the other calls
# UBC13 polyUb: inhibitors of human UBC13 polyubiquitin chain formation; inhibition, % at 20 µM; P61088; 330,000 compounds, 0.47% hits; TR-FRET; AID 485273; in the data active = inhibition above about 45%, passing the limit was not always enough; inconclusive = no clear call, values can overlap the other calls
# HGIII-sPLA2 inh: Blocks human group III sPLA2 activity. Q9NZ20. QFRET BODIPY PC-A2 liposome hydrolysis, fluorescence. inhibition, % at 12.2 µM. 370,000 compounds, 0.56% hits;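 active = inhibition above mean plus 3 SD of compounds lying within the high and low control bounds, cut at about 19% in these data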
# Target sequence (Q9NZ20 whole entry, looked up): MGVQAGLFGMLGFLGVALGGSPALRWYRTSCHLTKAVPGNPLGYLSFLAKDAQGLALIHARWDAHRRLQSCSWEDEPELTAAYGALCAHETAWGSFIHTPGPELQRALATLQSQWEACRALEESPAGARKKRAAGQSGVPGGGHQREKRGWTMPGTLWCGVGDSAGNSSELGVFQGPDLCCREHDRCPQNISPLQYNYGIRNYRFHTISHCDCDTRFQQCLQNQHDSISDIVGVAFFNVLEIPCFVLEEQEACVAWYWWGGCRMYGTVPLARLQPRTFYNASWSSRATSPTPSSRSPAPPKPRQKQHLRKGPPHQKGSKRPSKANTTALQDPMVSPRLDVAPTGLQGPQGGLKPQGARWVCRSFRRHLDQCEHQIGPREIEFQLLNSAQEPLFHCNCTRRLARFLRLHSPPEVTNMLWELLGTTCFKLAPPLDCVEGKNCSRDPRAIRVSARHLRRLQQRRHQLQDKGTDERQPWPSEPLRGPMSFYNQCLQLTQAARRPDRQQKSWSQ
# NR3A LBD binder: modulates the human NR3A ligand-binding domain. NR3A LBD differential scanning fluorimetry, Tm shift; 0% = protein alone, 100% = glycine-bound protein. Tm shift relative to glycine control, % at 25 µM. 340,000 compounds, 2.5% hits. AID 1259313;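 active = melting temperature shift of at least 10% of the positive control shift, at one fixed dose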
# A number is an active result; . = inactive; ? = inconclusive; / = no result shown.
SMILES,SUMO HTRF inh,UBC13 polyUb,HGIII-sPLA2 inh,NR3A LBD binder
Cc1cc2nc(CS)[nH]c2cc1C,.,.,.,.
CCOc1ccc(Br)cc1C1=CC(=O)C[C@H](c2ccc(OC)cc2)C1,/,.,.,16
CC1=C(C#N)C(=O)N(C2CCS(=O)(=O)C2)C(=O)/C1=C\c1ccc(C)o1 (configuration not stated),61.2,.,/,/
Fc1ccc(-c2cc(-c3nnc4sc(Cc5cccs5)nn34)[nH]n2)cc1,/,/,.,/
COc1ccccc1NS(=O)(=O)c1cccc(NC(=O)Nc2ccccc2)c1,.,.,.,22
NC(=O)c1nc[nH]c1C(=O)Nc1cccc(NC(=O)c2cccc(C(F)(F)F)c2)c1,/,.,.,.
COc1ccc(NC(=O)CSc2nc3ccccc3nc2N2CCCCC2)cc1,.,.,.,.
COc1ccc(-c2cccc(-c3cc(=O)oc4cc(OC)cc(OC)c34)c2)cc1,/,/,.,15.4
O=C(CCc1ccccc1)N[C@H]1[C@H](OCc2ccccc2)CCC[C@@]12C(=O)N(Cc1ccccc1)c1ccccc12,/,/,.,/
CCOc1cc(-c2c(C#N)c(N)nc3c2CCc2ccccc2-3)ccc1O,.,.,.,.
O=C(NCc1cccc(F)c1)C1CCC(=O)N(C2CCCC2)C1 (configuration not stated),.,.,.,.
CN(C)/C=C1/Sc2ccccc2C1=O,.,.,.,.
CCOc1ccc(NC(=S)Nc2ccc3nsnc3c2)cc1,.,.,.,22
Cc1cccc2c(CCNC(=O)c3ccc([N+](=O)[O-])cc3)c[nH]c12,.,.,.,17.8
Cc1coc2c1c(C)cc1oc(=O)c(CC(=O)N[C@@H](C)C(=O)O)c(C)c12,.,.,.,.
Cc1cccc(NC(=S)/N=C(\N)Nc2nc(C)c3cc(C)ccc3n2)c1,.,.,.,20.3
CCOc1ccc2nc(N/C(N)=N/C(=S)Nc3ccc(OC)cc3)nc(C)c2c1,.,.,.,27.3
CN1C[C@@H]2[C@@H]3C(=O)N(C)C(=O)[C@@H]3[C@](C)(C1=O)N2C(=O)c1ccc(F)cc1,/,/,.,10
C[C@H]1CCCN1c1cccc2c1S(=O)(=O)N1CC[C@@H](C1)O2,/,/,.,/
O=C(Nc1cccc(-c2csc(Nc3ccc(Cl)cc3)n2)c1)c1cccc(C(F)(F)F)c1,.,.,.,26.3
Cc1ccc(SCc2c(C(=O)N/N=C/c3cccs3)nnn2-c2nonc2N)cc1,/,/,.,/
CCOC(=O)C1=NOC(C(C)=O)(C(=O)NC2CCCC2)C1 (configuration not stated),/,/,.,/
COc1ccc(OCC(=O)NCCc2c[nH]c3ccccc23)cc1,.,.,.,.
COc1ccc(OC)c(C(=O)c2ccc(C(=O)c3cc(OC)ccc3OC)cc2)c1,.,.,.,20
CN(c1ccccc1)c1nc(N)c([N+](=O)[O-])c(Nc2ccccc2F)n1,.,.,.,.
SMILES,SUMO HTRF inh,UBC13 polyUb,HGIII-sPLA2 inh,NR3A LBD binder
Cc1ccc(NC(=S)NC(NC(=O)C(C)(C)C)C(Cl)(Cl)Cl)c(C)c1 (configuration not stated),.,.,.,.
O=C(CSc1nc2ccccc2c(=O)n1CC1CCCO1)NCC1CCCO1 (configuration not stated),.,.,.,.
COc1ccc(Cl)cc1NC(=O)Cn1nnc(C(=O)NCCc2ccc(OC)c(OC)c2)c1N,.,.,.,.
Cc1ccccc1NS(=O)(=O)c1ccc(-c2ccc(=O)[nH]n2)o1,.,.,.,14.8
COc1ccc(-c2nnc(SCC(=O)Nc3cccc4ccccc34)n2Cc2ccco2)cc1,/,/,.,/
O=C(O)CSc1cc(NS(=O)(=O)c2ccc(Cl)cc2)c2ccccc2c1O,77,/,.,.
COc1ccc2nc(NC(=O)c3ccc(F)cc3)sc2c1,.,.,.,10.1
CC1(C)SC(=S)N(/N=C/c2ccccc2)C1N(O)C(=O)Nc1ccc([N+](=O)[O-])cc1 (configuration not stated),.,.,.,14.5
CCC(C)c1ccc(NC(=O)CSc2nnc(-c3cccc(C)c3)n2C)cc1 (configuration not stated),/,/,.,/
NC(=S)N/N=C\c1ccc(-c2cccc(Cl)c2Cl)o1,.,.,.,27
O=c1[nH]c(O)c(/C=C2\C=Nc3ccc(Br)cc32)[nH]1,.,.,.,42
COC(=O)[C@]12C[C@H](CC(=O)NCCc3ccccc3OC)C(=O)N(Cc3ccc(Cl)cc3Cl)C1=C[C@H](C1CCCC1)O[C@@H]2C,/,/,.,/
O=C(CSCC(=O)Nc1ccccc1)N/N=C/c1c(O)ccc2ccccc12,.,.,.,.
Cc1ccc2nc(N(CCN(C)C)C(=O)c3ccc4c(c3)OCCO4)sc2c1,.,.,.,.
Cc1ccc2nc(SCc3ccc([N+](=O)[O-])cc3)nc(C)c2c1,.,.,.,13
CCN(CC)Cc1c(C(=O)N/N=C/c2ccc(OCc3ccccc3C)cc2)nnn1-c1nonc1N,.,.,.,32.7
NC(=O)c1ccc2nc(NC(=O)c3ccc(N)cc3)sc2c1,.,.,.,13.9

# Screening data deposited in PubChem BioAssay by several laboratories.
